Screening data: PubChem BioAssay, The Scripps Research Institute Molecular Screening Center
The list is not random: actives were taken first. Their share in the collection is about 2.1%.
Luminol counter: luminol signal inhibition, Nox1 inhibitor counter-screen; HRP/luminol/H2O2 chemiluminescence counterscreen; inhibition, % at 6.7 µM; 16,000 tested, 0.4% active; AID 1823; further: reference of the scale not given here
PME-1 Maybr inh: PME-1 (human) inhibition, Maybridge primary screen. Q9Y570. recombinant PME-1, FP-Rh probe fluorescence polarization. inhibition, % at 9 µM. 16,000 tested, 0.5% active; in the data active means inhibition above about 30%
OPRK1 antag MB: blocks the human kappa opioid receptor, Maybridge compounds | AID 652031 | 16,000 tested, 0.4% active | inhibition, % at 9 µM | OPRK1 cells, antagonist mode, fluorescence readout; in the data active means inhibition above about 50%
Nox1 inhibitor: blocks human NADPH oxidase 1 activity; 16,000 tested, 0.81% active; inhibition, % at 6.7 µM; Q9Y5S8; HT29 cells, luminol chemiluminescence ROS
TLR4 MyD88 blk: inhibitors of human TLR4-MyD88 binding; Cell-based TLR4-MyD88 binding inhibition assay; inhibition, % at 10 µM; 16,000 tested, 0.06% active; AID 811; in the data active means inhibition above about 45%
Target sequence (O00206 whole entry, looked up): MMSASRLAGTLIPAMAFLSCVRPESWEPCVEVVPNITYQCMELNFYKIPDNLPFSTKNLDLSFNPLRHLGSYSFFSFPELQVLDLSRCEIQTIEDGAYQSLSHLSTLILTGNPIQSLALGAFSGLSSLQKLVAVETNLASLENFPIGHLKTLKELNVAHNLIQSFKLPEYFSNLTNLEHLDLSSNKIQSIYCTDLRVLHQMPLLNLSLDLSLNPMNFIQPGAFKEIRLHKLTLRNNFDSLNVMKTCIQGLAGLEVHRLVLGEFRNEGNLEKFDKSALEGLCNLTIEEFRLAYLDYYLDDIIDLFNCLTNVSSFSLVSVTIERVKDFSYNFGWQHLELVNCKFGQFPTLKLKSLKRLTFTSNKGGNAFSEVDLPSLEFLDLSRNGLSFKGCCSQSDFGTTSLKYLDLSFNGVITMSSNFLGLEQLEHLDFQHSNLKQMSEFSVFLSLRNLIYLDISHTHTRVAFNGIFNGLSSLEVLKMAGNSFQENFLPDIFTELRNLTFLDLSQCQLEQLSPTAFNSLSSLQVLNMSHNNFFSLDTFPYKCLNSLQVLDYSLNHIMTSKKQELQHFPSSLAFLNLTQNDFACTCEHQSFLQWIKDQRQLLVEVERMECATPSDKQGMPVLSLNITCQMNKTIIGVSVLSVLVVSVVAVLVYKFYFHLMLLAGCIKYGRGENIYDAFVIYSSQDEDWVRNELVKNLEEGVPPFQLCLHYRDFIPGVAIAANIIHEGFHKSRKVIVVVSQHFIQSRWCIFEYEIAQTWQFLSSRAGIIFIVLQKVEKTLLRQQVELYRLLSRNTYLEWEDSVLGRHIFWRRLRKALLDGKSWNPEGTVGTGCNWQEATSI
* marks the source's active call; other numbers are inactive results. Unless noted, no stated cut-off is given here; in the data, active means inhibition above about 75%; inactive means the rest.

SMILES | Luminol counter | PME-1 Maybr inh | OPRK1 antag MB | Nox1 inhibitor | TLR4 MyD88 blk
COCCCNC(=S)Nc1ccc(C)cc1 | -5 | 0 | 7 | 10 | 1
O=C(Nc1ccc(Cl)cc1)Oc1ccccc1N1CCSCC1 | 4 | -2 | 8 | 92* | -10
Cc1cc(C=C(C#N)C#N)c2c(C)ccc(C(C)C)cc1-2 | 13 | 16 | 10 | -9 | -4
C#CC(/C=C/C)OC(=O)c1ccccc1C(=O)O (stereo not drawn) | -3 | -1 | 32 | -9 | -7
Cc1nc(C)c(S(=O)(=O)NCc2c(-c3ccccc3)noc2C)s1 | 0 | -7 | -13 | -31 | -16
S=c1[nH]nc(Cc2ccccc2)n1Cc1ccccc1 | 6 | 1 | -14 | -9 | 8
O=c1[nH][nH]c2cccc(F)c12 | 11 | -1 | 3 | 79* | 12
O=C(Cn1nnc(N2CCCCC2)n1)N/N=C/c1ccccn1 | -6 | 4 | 8 | -5 | -4
O=C1c2ccccc2C(=O)N1CNc1ccc(N2CCOCC2)cc1 | -4 | 5 | -13 | 98* | -11
O=C(CSc1nnc(SCC(=O)c2cccc([N+](=O)[O-])c2)s1)c1cccc([N+](=O)[O-])c1 | 92* | 4 | -10 | 18 | 4
CS(=O)(=O)OCC12CC3CC(CC(C3)C1)C2 | -8 | 4 | 2 | -11 | -4
O=c1c(Nc2ccc(OC(F)(F)F)cc2)c(Nc2ccc(OC(F)(F)F)cc2)c1=O | -4 | 30* | 5 | 6 | -12
Cc1noc(-c2ccccc2)c1NC(=O)Nc1cc(C2CC2)nn1C | 3 | 1 | 7 | -5 | 5
Cn1c(-c2ccco2)n[nH]c1=S | 1 | -2 | -3 | -36 | 2
CC[n+]1c(C)csc1Nc1ccc(N2CC(C)OC(C)C2)cc1 (stereo not drawn) | 12 | 3 | 12 | 105* | 2
C=CCn1c(-c2sc3nnc(-c4ccccc4)c(-c4ccccc4)c3c2N)n[nH]c1=S | 6 | 5 | 57* | 16 | -5
FC(F)(F)c1ccnc(NCc2ccco2)n1 | -2 | 4 | -5 | -20 | -5
